TDP1 cell noCPT: qHTS for Inhibitors of human tyrosyl-DNA phosphodiesterase 1 (TDP1): qHTS in cells in absence of CPT; Potency, µM (top dose mostly 46.2 µM), usual class: inhibitors; AID 686978, 2013; 420,000 tested, 15% active; DT40 Tdp1-/- hTDP1 cells, no CPT, ATP luminescence, 48 h; also: nearly all actives have a fitted effect of over 55% in size
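No-CPT arm: Tdp1-/-;hTDP1 DT40 cells (400/well) plus compounds, incubated ≥48 hr at 37 °C. Readout CellTiter-Glo luminescence.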
IL1B secr inh: blocks inflammasome-driven IL-1 beta release; THP-1 LPS/ATP IL-1B secretion, AlphaLISA, 16 h; hits give low values; activity change, % at 57.5 µM; 360,000 tested, 4.7% active; AID 743279; in the data active = activity change below about -50%; inconclusive = mostly about -30% to -49%
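Secreted IL-1B measured by AlphaLISA bead assay after 16 h compound exposure of THP-1 cells; compounds (final up to 57.5 uM) added 1 h before LPS (250 ng/mL) and ATP (1.25 mM) stimulation; lower signal means less secretion.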
TDP1 block: inhibitors of human tyrosyl-DNA phosphodiesterase TDP1 | Q9NUW8 | recombinant TDP1, AlphaScreen DNA substrate cleavage | Potency, µM (series often up to 130 µM), actives largely listed as inhibitors | 350,000 tested, 0.28% active | AID 485290; also: nearly all actives have a fitted effect of over 40% in size
Target sequence (Q9NUW8 whole entry, looked up): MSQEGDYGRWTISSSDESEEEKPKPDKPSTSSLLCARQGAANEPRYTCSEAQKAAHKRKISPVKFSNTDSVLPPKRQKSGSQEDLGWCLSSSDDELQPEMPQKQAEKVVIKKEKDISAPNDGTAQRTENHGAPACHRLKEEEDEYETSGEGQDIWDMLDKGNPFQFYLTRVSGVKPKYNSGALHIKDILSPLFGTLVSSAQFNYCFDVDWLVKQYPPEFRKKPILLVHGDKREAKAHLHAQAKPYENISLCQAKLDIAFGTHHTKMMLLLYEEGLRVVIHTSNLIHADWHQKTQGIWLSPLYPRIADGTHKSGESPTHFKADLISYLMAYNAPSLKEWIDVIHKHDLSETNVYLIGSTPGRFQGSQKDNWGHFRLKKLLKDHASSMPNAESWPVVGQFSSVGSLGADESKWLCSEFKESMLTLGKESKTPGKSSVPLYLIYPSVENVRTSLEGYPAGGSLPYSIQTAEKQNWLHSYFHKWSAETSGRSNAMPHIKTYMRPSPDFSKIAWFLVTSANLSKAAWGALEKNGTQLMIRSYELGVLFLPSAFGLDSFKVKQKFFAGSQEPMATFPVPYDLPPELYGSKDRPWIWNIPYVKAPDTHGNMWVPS
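Tdp1 1 nM final; 15 min RT w/ cpd; substrate 15 nM, 5 min; beads 10 ug/ml, 10 min; AlphaScreen read. Neg ctrl: no enzyme.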
CtBP-E1A blk: inhibitors of CtBP/E1A interaction; AID 651724; 340,000 tested, 0.49% active; AlphaScreen GST-E1A/His-CtBP binding, 1536-well; hits give low values; activity change, % (concentration not given with the values); in the data active = activity change below about -65%; inconclusive = mostly about -30% to -63%
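Protein mix (5X: 125 nM each GST-E1A, His-CtBP) was incubated with pinned compound 2 h at 37 deg C in dark, in 50 mM Tris pH 8.0 buffer with 300 mM NaCl. Glutathione donor and nickel acceptor beads followed; AlphaScreen signal read after 1 h.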
TDP1 cell CPT: DT40-hTDP1 cell growth loss with CPT | chicken DT40 Tdp1-/-;hTDP1 cells + 20 nM CPT, ATP luminescence, 48 h | Potency, µM (series often up to 46.2 µM), hits mostly inhibitors | 420,000 tested, 12% active; also: nearly all actives have a fitted effect of over 55% in size
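Cell growth measured by CellTiter-Glo luminescence after a minimum 48 h, 37 C compound exposure with 20 nM CPT in Tdp1-knockout DT40 cells stably expressing hTDP1, seeded 400/well; qHTS titration format.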
Six1-Eya2 blk: inhibitors of human Six1/Eya2 interaction | activity change, % (test concentration not listed) | Q15475+O00167 | AID 651725 | AlphaScreen GST-Six1/His-Eya2 binding, biochemical; hits give low values | 360,000 tested, 0.56% active; in the data active = activity change below about -65%; inconclusive = mostly about -30% to -63%
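Six1/Eya2 binding was read as AlphaScreen signal after compounds were pinned into GST-Six1 plus His-tagged Eya2 (5X stock 250/500 nM) in pH 8.0 Tris/NaCl/TCEP buffer, beads added, then incubated 1 h, 37 C, dark.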
Large screens that a line does not name were inactive. Rows were chosen to be rich in hits. Some 18% of all compounds tested hit in one or more screens of this group. Unless noted, calls follow the shape of the dose curve; as a rule, active = well fitted curve in the direction sought with a large enough effect; inconclusive = small, poorly fitted or top-dose-only effect, or another doubt; inactive = no such curve, though single readings can be large; an effect the other way counts as inactive or inconclusive.

Cn1c(=O)c2c(nc(CN3CCN(CCO)CC3)n2Cc2ccccc2Cl)n(C)c1=O	none (no result: TDP1 block)
COc1ccc(CCN=C(NS(=O)(=O)c2ccccc2)c2ccccc2)cc1OC	none
O=C(Nc1ccc(Cl)cc1)c1ccc(S(=O)(=O)N2CCOCC2)cc1	TDP1 cell noCPT inconclusive, TDP1 cell CPT inconclusive
COc1ccccc1OCc1ccc(C(=O)N2CCN(C(=O)c3ccco3)CC2)cc1	none
CCCC(=O)N/C(N)=N/c1nc(C)c2ccccc2n1	TDP1 cell noCPT 16µM, IL1B secr inh -85, TDP1 cell CPT inconclusive
CC(Oc1ccccc1)c1ccnc2nc(N3CCOCC3)nn12 (stereo unspecified)	TDP1 cell noCPT inconclusive
CC1CC(C)CN(C(=O)c2cccc(S(=O)(=O)N(C)c3ccccc3)c2)C1 (stereo unspecified)	TDP1 cell noCPT 5.8µM, TDP1 cell CPT 8.2µM
CCN1CCc2nc3sc(C(=O)c4ccccc4)c(N)c3cc2C1	TDP1 cell noCPT 3.7µM, TDP1 cell CPT 2.6µM (no result: IL1B secr inh, CtBP-E1A blk, Six1-Eya2 blk)
O=C(NCC(c1cccnc1)N1CCOCC1)c1ccc2c(c1)OCO2 (stereo unspecified)	none
Cc1cc(NC(=O)c2ccc(F)cc2)n(-c2ccccn2)n1	TDP1 cell noCPT inconclusive, IL1B secr inh -68.0, TDP1 cell CPT inconclusive
Cn1c(=N)c(S(=O)(=O)c2ccc(F)cc2)cc2c(=O)n3ccccc3nc21	none
O=C(NCc1nnc(SCc2ccc(F)cc2)n1-c1ccccc1)C12CC3CC(CC(C3)C1)C2	TDP1 cell noCPT 5.8µM, IL1B secr inh -79.1, TDP1 cell CPT 16.4µM
COc1ccc(N2CCN(C(=O)c3ccc(CS(=O)c4cccc(C)c4)o3)CC2)cc1 (stereo unspecified)	TDP1 cell noCPT 16.4µM, TDP1 cell CPT 18.4µM
CCc1cc(=O)oc2cc(C)cc(O)c12	TDP1 cell noCPT inconclusive, TDP1 cell CPT inconclusive
Cc1occc1-c1nnc(SCC(=O)N2CCc3ccccc32)o1	TDP1 cell noCPT 21µM, TDP1 cell CPT 16µM
O=C(CCl)c1cc2c3c(c1)CC(=O)N3CCC2	TDP1 cell noCPT 0.33µM, IL1B secr inh -71, TDP1 cell CPT 1.2µM
COc1ccc(-c2cnc(C)o2)cc1S(=O)(=O)Nc1c(C)cc(C)cc1C	TDP1 cell noCPT 23µM, TDP1 cell CPT 16µM (no result: IL1B secr inh, CtBP-E1A blk, Six1-Eya2 blk)
CSc1nnc(-c2ccccc2N=Cc2c(C)[nH]n(-c3ccc4ccccc4c3)c2=O)c(=O)[nH]1	TDP1 cell noCPT inconclusive, TDP1 cell CPT 21µM, Six1-Eya2 blk inconclusive
C[C@@]1(C(=O)O)NCCc2cc(O)c(O)cc21	TDP1 cell noCPT 10.6µM, TDP1 cell CPT 10.6µM (no result: IL1B secr inh, TDP1 block, CtBP-E1A blk, Six1-Eya2 blk)
COc1cccc(C(=O)Nc2cccc(C(=O)NC3=NN(c4c(Cl)cc(Cl)cc4Cl)C(=O)C3)c2)c1	CtBP-E1A blk -80, Six1-Eya2 blk -71
CCCCC(=O)N/C(N)=N/c1nc2ccccc2o1	TDP1 cell noCPT inconclusive, TDP1 cell CPT inconclusive
CCOC(=O)c1cnc2ccccc2c1Nc1cccc(C(=O)O)c1	none
Cc1ccc(C)c(NC(=O)c2ccc3ccccc3n2)c1	TDP1 cell noCPT inconclusive, TDP1 cell CPT inconclusive
COc1cc(NC(=O)COC(=O)/C=C/c2ccc(O)c(OC)c2)cc(OC)c1	TDP1 cell noCPT inconclusive
Nc1ncnc2c1ccn2[C@H]1CN(Cc2ccc(Cl)cc2)C[C@@H](CO)O1	TDP1 cell noCPT 13µM, TDP1 cell CPT 16µM (no result: TDP1 block)
CC1=C(C(=O)N(C(C)C)C(C)C)CC(CC(=O)NC2CC2)C(=O)N1Cc1ccc(F)cc1 (stereo unspecified)	none (no result: TDP1 block)
COc1cc(C(=O)NCC(c2cccnc2)N2CCc3ccccc32)cc(OC)c1OC (stereo unspecified)	TDP1 cell noCPT 21µM, TDP1 cell CPT inconclusive (no result: IL1B secr inh, CtBP-E1A blk, Six1-Eya2 blk)
Cc1ccc2onc(CC(=O)Nc3cccc(C(F)(F)F)c3)c2c1	TDP1 cell noCPT inconclusive, TDP1 cell CPT inconclusive (no result: IL1B secr inh, CtBP-E1A blk, Six1-Eya2 blk)
